High-throughput results: PubChem, Broad Institute
GSIS activator – primary screen for activators of insulin secretion dependent on glucose, INS-1E cells, GLuc reporter luminescence; INS-1E GLuc reporter insulin secretion, 2-3 h; activation, % at 16.6 µM; hit rate 0.61% among 370,000; AID 743287;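 active = lowest replicate activation of at least 40%, so every replicate reaches that level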;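 note: 0% = median of neutral control wells and 100% = median of IBMX positive control wells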
CFTR F508del cor – correctors of CFTR F508del function in bronchial epithelial cells. CFBE cells, YFP halide quenching; stimulated with forskolin plus potentiator P3; % fluorescence drop versus neutral controls. activity (quench increase), % at 7.58 µM. hit rate 0.36% among 350,000. AID 720511;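 active = mean added fluorescence quench of at least 8% versus neutral control, with both replicates also reaching 8%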;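 note: cells transiently co-express mutant CFTR-F508del with the halide-sensitive YFP; corrector assay measuring rescue of mutant channel to the surface after 24 h compound exposure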
MITF TRPM1 HTS – activators of MITF-driven TRPM1 promoter activity in SK-MEL-5 cells; SK-MEL-5 TRPM1-promoter luciferase, 24 h; % of positive control, neutral wells = 0; activation, % at 12.5 µM; hit rate 0.75% among 300,000; AID 588334;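 active = mean activation of at least 80% with every replicate also reaching 80%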;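 note: 0% = neutral control wells and 100% = parthenolide positive control wells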
Env fusion inh – inhibitors of HIV Env-mediated cell fusion. inhibition, % at 12.3 µM. hit rate 1.1% among 360,000. AID 651610. HeLa-JRFL Env/CEM21 cell fusion, luciferase;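 active = mean replicate inhibition score of at least 50 and every replicate individually at or above 50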;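 note: 0% = plate neutral controls and 100% = maraviroc near 300 nM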
Wnt bcat act – activates Wnt/beta-catenin signaling in a reporter cell assay; activator, plate reader; activation, % at 9.35 µM; hit rate 1.2% among 300,000; AID 743398; in the data active = activation above about 30%, passing the limit was not always enough;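 note: 0% = neutral control wells and 100% = positive control wells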
Numbers without * were called inactive; / = no result given; ! = not active in a repeat; [ ] = another dose, or the depositor's remark. Sampled rows, rich in hits. Any-hit rate of the full collection: about 2.7%.

SMILES | GSIS activator | CFTR F508del cor | MITF TRPM1 HTS | Env fusion inh | Wnt bcat act
Cc1cccc(C(=O)c2cnc3ccccc3c2-c2ccccc2)c1 | / | / | 1 | 73* | /
Cc1ccc(S(=O)(=O)NOCc2ccccc2)cc1 | 3 | 3 | 4 | 0 | -1
CN1c2ccc(Br)cc2[C@H]2[C@H](CCN2C(=O)C2CCC2)[C@@H]1CO | 1 | 0 | / | / | /
COc1ccc(NC(=O)Nc2nnc(Cc3ccccc3)s2)cc1 | 1 | 1 | / | -36 | 0
CN1/C(=C\C=C2/SC(=S)N(CC(=O)O)C2=O)C(C)(C)c2ccccc21 | -43 | 16* | -3 | 13 | -6
CCN(C[C@H]1N[C@@](C)(C(=O)OC)[C@H]2C(=O)N(Cc3ccccc3)C(=O)[C@@H]12)S(=O)(=O)c1ccc(C(C)(C)C)cc1 | -28 | -4 | 8 | 84* | -3
CC1=CC(c2ccccc2)n2nc(NC(=O)CCC(=O)O)nc2N1 (stereo not given) | 65* | 2 | -1 | -6 | 0
CCn1nc(C)c(NC(=O)c2cnn3c(C(F)F)cc(-c4ccccc4)nc23)c1C | 55* | / | -1 | 26 | 1
C[C@H](CO)N1C[C@H](C)[C@H](CN(C)C(=O)Nc2ccc(F)cc2)Oc2ncc(C#CC3CC3)cc2C1=O | -7 | 1 | / | 10[16.7 µM] | /
Cc1ccc(/C=N/N2CCN(c3ccccc3)CC2)cc1 | 16 | -3 | 73 | -45 | 7
CCSc1nnc(NC(=O)c2ccc3c(c2)OCO3)s1 | 10 | / | 63 | -317 | /
Cc1noc(C)c1NC(=O)Nc1ccc2c(c1)CC(=O)N([C@@H](C)CO)C[C@@H](C)[C@H](CN(C)CC1CC1)O2 | 8 | 3 | / | -7[16.7 µM] | /
Cc1ccc(C(=O)Nc2ccc(SC(F)F)cc2)s1 | -6 | -2 | 83* | -216 | 11
CCCN1[C@H](C(=O)N2CCOCC2)[C@@H](CO)[C@@H]2Cn3c(ccc(-c4ccncc4)c3=O)[C@@H]21 | 10 | 0 | / | / | /
C[C@@H]1CCCCO[C@H](CN(C)C(=O)Cc2ccccc2)[C@@H](C)CN([C@@H](C)CO)C(=O)c2cc(NC(=O)C3CCCCC3)ccc2O1 | -20 | 0 | / | -12[16.7 µM] | /
CCC(=NOCc1ccccc1)C(=O)NNS(=O)(=O)c1ccc(C)cc1 | -10 | 0 | 7 | 57* | -2
C[C@H](CO)N1C[C@H](C)[C@H](CN(C)CC2CCCC2)Oc2ncc(C#Cc3ccccn3)cc2C1=O | -6 | 2 | / | / | /
CCC(=O)Nc1ccc2c(c1)C(=O)N(C)[C@@H]1CC[C@@H](CC(=O)NC3CCCC3)O[C@H]1CO2 | -6 | -5 | / | -18[16.7 µM] | /
O=C1NCCOCn2nncc2CC[C@H]1Cc1ccccc1 | 21 | / | / | / | /
Cc1nc(C)c(-c2csc(Nc3ccc(N)cc3)n2)s1 | -6 | -3 | / | 9 | 0
O=C(Nc1cccc(Cl)c1)c1ccc2c(c1)OCCO2 | 16 | -5 | 71 | -169 | -1
CC(=O)Nc1ccc(NC(=O)c2csc([C@@H]3C[C@H](O)[C@@H](CO)O3)n2)cc1 | 0 | -2 | / | 8 | -2
Nc1nonc1-n1nnc(C(=O)N/N=C/c2ccc(OCc3cccc(Cl)c3)cc2)c1CN1CCCCC1 | 12 | 4 | 106* | -16 | 20
COc1ccccc1C(=O)NCCC(=O)NC1CCCC(C)C1C (stereo not given) | 4 | -2 | -3 | 58* | -2
CCCCc1nnc2c(N(C)S(=O)(=O)c3ccccc3)nc3ccccc3n12 | 44* | 0 | 3 | -3 | -5
SMILES | GSIS activator | CFTR F508del cor | MITF TRPM1 HTS | Env fusion inh | Wnt bcat act
CN(C)CC#Cc1ccc([C@@H]2[C@H](CO)N3CCCCN(C(=O)C4CC4)C[C@@H]23)cc1 | / | 0 | / | / | /
CC1=NN(C(=O)c2ccccc2)C(O)(c2ccc(Br)cc2)C1 (stereo not given) | 0 | 3 | / | 80* | 7
CCOC(=O)CNc1nc(Cl)nc(Nc2ccc(C)cc2)n1 | -5 | -2 | 4 | -8 | 9
C/C(=N\N=c1/sc2ccccc2n1C)c1ccccn1 | 4 | 3 | 64 | -20 | 52*
O=C(Nc1ccc2ccccc2c1)c1cccc(F)c1 | 4 | -1 | 123* | -181 | 46*
CCN(CC)S(=O)(=O)c1cc(C(=O)N=c2sccn2C)ccc1OC | -6 | 2 | -18 | -4 | -1
CNC(=O)C[C@H]1CC[C@@H]2[C@H](COc3ccc(NC(=O)c4cccc(F)c4)cc3C(=O)N2C)O1 | -10 | -1 | / | -2[16.7 µM] | /
CC(C)CC(COCc1ccc(C(F)(F)F)cc1)N1CCN(C(=O)c2ccc(C(F)(F)F)cc2)CCC1=O (stereo not given) | -24 | -2 | 1 | 58* | -10
COc1ccc(CCNC(=O)CSc2nc(N)c(C#N)c(-c3cccs3)c2C#N)cc1OC | -10 | / | 0 | 119* | /
COc1ccc2cc(C(=O)N3CCc4ccccc43)[nH]c2c1 | -3 | 6 | 39 | -250 | 46*
Fc1ccc(N2CCN(Cc3ccccn3)CC2)cc1 | 13 | -1 | -7 | -1 | 40*
Cc1nc2ccc3nc(NC(=O)c4ccc5c(c4)OCCO5)sc3c2s1 | 38 | / | 20 | / | /
O=C(CSc1ccccn1)Nc1ccc(NC(=O)CSc2ccccn2)cc1 | -2 | 1 | -8 | 10 | /
Cc1ccc(-c2cc(N)n(-c3ccc(C)cc3)n2)cc1 | / | / | 87* | / | /
O=C(N/N=C/c1ccc(OC(=O)c2ccccc2)cc1)c1cccnc1 | 4 | 0 | -3 | 57* | 1
C[C@H](CO)N1C[C@H](C)[C@H](CN(C)C(=O)Nc2ccccc2)Oc2ccc(NC(=O)Cc3ccccc3)cc2CC1=O | -6 | -2 | / | -6[16.7 µM] | /
COc1ccc(CCNC(=O)CSCc2ccc(C)cc2)cc1OC | 21 | / | 3 | / | /
CN(CCCC(=O)Nc1ccncc1)S(=O)(=O)c1ccc(Cl)cc1 | / | / | -7 | 66* | -6
CCCCN1C(=O)C(=O)N(c2ccccc2)C1=S | 5 | / | 122* | -40 | 1
CO[C@@H]1CN(C)C(=O)c2cc(NS(C)(=O)=O)ccc2OC[C@H](C)N(Cc2ccccc2)C[C@@H]1C | -2 | 1 | / | 4[16.7 µM] | /
O=C(/C=C/c1ccco1)Nc1scc(-c2ccccc2)c1C(=O)O | 12 | 0 | 27 | -10 | 42*
C[C@H]1CN([C@@H](C)CO)S(=O)(=O)c2ccc(-c3cccc(F)c3)cc2O[C@@H]1CN(C)C(=O)C1CC1 | 0 | -3 | / | 2[16.7 µM] | /
CC1C=NC(S(=O)(=O)N2CC[C@@H]3[C@H](CO)N(C)c4ccc(-c5ccc(F)cc5)cc4[C@@H]32)=N1 (stereo not given in full) | 1 | 1 | / | / | /
Cn1nnc2cc(NC(=O)Nc3ccccc3F)ccc21 | -1 | -2 | / | -53 | 50*
